# According to the supplement of paper PMC6555819:
# Assays:
# Assay in all cases: PBM binding z-score (relative to random genomic background probes); higher = stronger binding; sequences stand for … in GC…GCGATTGACAGCGTAGAATGAAGG
# [1] = tested on: FXR:RXRa (NR concentration 270 nM, RXRa partner concentration 90 nM)
# Outline: (§1)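 For binding z-scores, the reference was random background probes on custom Agilent 4×180K protein-binding microarrays. These arrays were incubated 1 h with ligand-free nuclear receptor dimers in PBS pH 7.4, 2% milk, 0.02% Triton X-100, 1 mM DTT, 0.2 mg/mL BSA and 0.4 mg/ml salmon testes DNA. Fluorescence was scanned after antibody detection of each partner (one per run) and regression-normalized.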
# [2] = tested on: LXRa:RXRa (NR concentration 270 nM, RXRa partner concentration 90 nM)
# Outline: as §1
# [3] = tested on: LXRa homodimer (NR concentration 270 nM)
# Outline: as §1
# [4] = tested on: LXRb:RXRa (NR concentration 270 nM, RXRa partner concentration 90 nM)
# Outline: as §1
# [5] = tested on: LXRb homodimer (NR concentration 270 nM)
# Outline: as §1
# [6] = tested on: PPARa:RXRa (NR concentration 270 nM, RXRa partner concentration 90 nM)
# Outline: as §1
# [7] = tested on: PPARg:RXRa (NR concentration 180 nM, RXRa partner concentration 90 nM)
# Outline: as §1
# [8] = tested on: PPARg:RXRa 270nM:90nM, anti-RXR (NR concentration 270 nM, RXRa partner concentration 90 nM)
# Outline: as §1
# [9] = tested on: PPARg:RXRa 30nM:10nM, anti-RXR (NR concentration 30 nM, RXRa partner concentration 10 nM)
# Outline: as §1
# [10] = tested on: PPARg:RXRa 90nM:30nM, anti-RXR (NR concentration 90 nM, RXRa partner concentration 30 nM)
# Outline: as §1
Sequence,PBM binding z-score [1],PBM binding z-score [2],PBM binding z-score [3],PBM binding z-score [4],PBM binding z-score [5],PBM binding z-score [6],PBM binding z-score [7],PBM binding z-score [8],PBM binding z-score [9],PBM binding z-score [10]
CTACCAAGGTGAACAAGGTCTTTGATTACTATTC,0.811,0.534,-0.122,1.18,-0.113,1.71,0.626,0.721,0.0464,0.438
GCGACTGGGGCATCAGCAGGTTACGATAACTTAA,-0.306,-0.214,-0.449,0.641,-0.638,1.38,1.05,0.876,-0.247,0.263
AGAACGAGGGCACGCTGCGTTGATAGCAGAGTAG,0.623,0.419,-0.7,-0.144,-0.905,1.75,1.89,1.74,0.373,1
TATACAGGGTCAATGGCCAGAGTACGAATGTCGA,5.92,5.45,1.39,3.89,2.05,5.16,5.11,4.94,2.12,3.87
CCTTACGGGGCACTCCAGGTTATAGCATCGGAGT,0.717,5.05,0.548,1.13,-0.636,0.679,0.305,0.0783,-0.441,-0.274
AGAACGAGGGCACGGTGAGTTGATAGCAGAGTAG,1.12,0.775,-0.352,0.306,-0.638,2.61,2.7,2.19,0.933,1.2
GCTGATAGGTCAGGTTGGTCAGCTAACGGGTACG,2.43,2.19,-0.0156,1.67,0.114,2.71,0.952,1.4,-0.0509,0.754
CGAACTAGGTCATCCATGACAGTGAATACATTGA,3.96,2.2,0.578,2.07,0.325,5.09,7.88,6.33,4.18,5.8
TAGCCTAGGTCAGATCGGGCCAGTAGACGCTATA,2.39,0.985,-0.414,0.183,-0.713,1.45,0.406,0.586,-0.637,0.224
ATCGCTAGGTAAAAGTTCAGTGAATCCCGAGGAT,0.352,1.06,0.677,0.618,-0.3,2.84,4.94,5.9,5.05,6.23
TCTTGTAGCTCAAAGGTTAAGAAAGCCGAAGCCT,0.766,1.08,-0.349,1.32,-0.747,3.36,4.77,6.09,4.64,6.1
TCATATAGGTAAACGGTGAAAGTCGGTGTGGTAA,0.188,0.878,0.118,0.712,-0.229,2.17,2.41,4.15,4.43,4.57
TCATATAGGTAAATGGTAGGTGAAAGTCCGATCT,1.34,1.54,0.813,1.26,0.456,1.8,1.39,3.17,3.85,3.74
TCTGCTAGGTCAGCTGGTCAGCTAACGAGCTGCC,1.35,0.826,-1.11,0.287,-0.343,1.95,0.828,1.78,1.12,1.23
TAGCCTAGGTCATCCGGGCCAGTATAGTGTCGGC,4.52,3.54,0.755,2,0.281,3.48,1.95,2.35,0.0412,1.5
TAGCCTAGGTCAGATCGGGCCAGAATACGCTATA,1.65,1.06,-0.312,0.942,-0.714,1.79,0.869,0.835,-0.187,0.398
TAGCCTCGGTCAGATCGGGCCAGTATACGCTATA,-0.00556,-0.383,-0.622,-0.821,-0.951,-0.586,0.128,-0.706,-0.684,-1.07
CCGACTGGGGCATAAGGATACCATAAGCCAGCCC,-0.174,-0.373,-0.612,-0.813,-1.53,-0.0359,1.29,1.46,0.0303,0.707
TCGAGTAGGTTATCAATGGGGCATTCAGCTTTCT,0.264,1.14,-0.501,1.05,-0.428,0.979,-0.105,0.76,1.03,0.852
CCTACTGGGCCATTCATAGGTCATTGATCATATG,0.867,2.17,3.55,2,-0.0981,2.64,1.49,1.93,0.277,1.06
TCTAGCAGGCCAGAGGGTCATTCAAGAGGTACGG,1.45,1.27,-0.353,1.51,-1.01,2.71,1.54,3.08,2.26,2.98
AGTCAAGGTTCATCTAGGTAACGTAAGATATGCT,5.36,4.13,1.89,2.57,0.451,3.64,3.69,3.68,1.41,2.98
TGAATGAGGTTAAAAATCAGGGAACGTGGCGTCG,1.83,1.78,-0.491,1.1,0.545,2.87,1.72,2.33,1.16,1.77
